Hits are enriched below; roughly 3.4% of the tested compounds scored in any of these assays.
esBAF inh – inhibitors of esBAF chromatin remodeling in mouse ES cells; Bmi1-luciferase knock-in reporter, 24 h; 100% = twice the neutral-well signal; reporter increase, % at 12.5 µM; AID 602393; hit rate 2% among 350,000; in the data active = activation above about 40%; inconclusive = no clear call, values can overlap the other calls;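 also: 0% = median of the plate's neutral control wells and 100% = double that signal; a rise in the Bmi1 reporter signal indicates esBAF inhibition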
Vif imaging – HIV Vif inhibition; inhibition, % at 7.49 µM; hit rate 0.35% among 340,000; AID 602346; HEK293T cells, Vif self-association by quenched fluorescence, imaging, 24 h; in the data active = inhibition above about 50%, passing the limit was not always enough; inconclusive = no clear call, values can overlap the other calls; inactive = below about 31%
HSF1 inh – HSF1 inhibition; NIH3T3-HGL HSE-luciferase, MG132-induced, luminescence 8 h; hits give low values; activity change, negative = inhibition, % at 7.5 µM (by protocol); hit rate 0.77% among 300,000; AID 2098;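 active = more than half of replicate wells show activity change below -50%, luminescence cut by over half; inconclusive = some wells, but at most half, below -50%; inactive = no replicate well below -50%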;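 also: luciferase reports HSF-1 transcriptional activity via heat shock element; 0% = median of DMSO wells and -100% = zero luminescence signal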
HSF-1 act – increases HSF-1 driven luciferase reporter signal. NIH3T3-HGL HSF-1 luciferase reporter, MG132, 8 h; 100% = twice DMSO control signal. AID 504408. hit rate 1.7% among 300,000. activation, % at 9 µM;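 active = mean replicate activation of at least 50% with a set share of replicates each reaching 50%; inconclusive = only one of those two conditions met; inactive = mean below 50% and too few replicates reaching it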;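 also: 0% = median of the neutral control wells and 100% = twice that signal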
* marks the source's active call; other numbers are inactive results; i = inactive; ? = inconclusive; nt = no result shown; ! = not active in a repeat.

SMILES	esBAF inh	Vif imaging	HSF1 inh	HSF-1 act
CCC(CNc1cc(OC)cc2cccnc12)NC1CCCCC1 (stereo unspecified)	nt	4	-76*	-80
CN1C(=O)c2cc(NC(=O)NC3CCCC3)ccc2OC[C@@H]2O[C@@H](CC(=O)NC3CCC3)CC[C@H]21	-5	nt	nt	nt
Cc1cc(-c2ccccc2)nc(N/N=C/c2ccccc2F)n1	56*	-3	12	24
Cc1ccc2c(COC(=O)c3n[nH]c4ccccc34)cc(=O)oc2c1	69*	-5	46	76*
COc1ccc(NC(=O)CN(C)S(=O)(=O)c2ccc(Br)s2)cc1	6	-7	3	9
O=C(OCc1ccccc1)N1CCC2CC1c1ccc(/C=C/CCCCl)cc12 (stereo unspecified)	59*	-5	nt	nt
NC(CCc1ccccc1)c1csc(Nc2ccc(C(=O)c3ccccc3)cc2)n1 (stereo unspecified)	-5	57*	nt	nt
O=C(Nc1nnc(SCc2ccc(F)cc2)s1)c1ccccn1	nt	-4	164	223*
Cc1onc(-c2c(F)cccc2Cl)c1C(=O)c1ccccc1	nt	-5	-61*	-71
CCCCCc1ccc(-c2ccc(OC)cc2)nc1	98*	-2	15	38
C[C@@H]1CN([C@@H](C)CO)C(=O)Cc2cc(NS(C)(=O)=O)ccc2O[C@@H]1CN(C)S(=O)(=O)c1cn(C)cn1	-3	nt	nt	nt
Cc1cc(N2CCN(C(=O)c3ccco3)CC2)n2ncc(-c3ccccc3)c2n1	50*	-10	10	23
Cc1cc(C(=O)CSc2n[nH]c(N)n2)c(C)n1-c1cc(F)ccc1F	51*	nt	8	29
C[C@H](CO)N1C[C@H](C)[C@@H](CN(C)S(=O)(=O)c2cccs2)OCCCC[C@H](C)Oc2ccc(NC(=O)Nc3ccc4c(c3)OCO4)cc2C1=O	1	nt	nt	nt
C[C@H]1CN([C@@H](C)CO)S(=O)(=O)c2ccc(-c3cncnc3)cc2O[C@@H]1CN(C)C(=O)CN(C)C	2	nt	nt	nt
COc1ccc(S(=O)(=O)Nc2ccc3c(c2)C(=O)N([C@H](C)CO)C[C@@H](C)[C@H](CN(C)S(=O)(=O)c2ccc(OC)cc2)OCCCC[C@H](C)O3)cc1	3	nt	nt	nt
O=C1C(c2c(O)[nH]c3ccccc23)=Nc2ccccc21	10	-1	9	9
C[C@H](CO)N1C[C@H](C)[C@H](CN(C)S(=O)(=O)c2ccccc2)Oc2ccc(NS(C)(=O)=O)cc2CC1=O	2	nt	nt	nt
CC(C)n1c(SCC(=O)NC2CCCCC2)nnc1-c1ccco1	0	-2	11	67*
COc1ccc(C(=O)NC2CC3CCCC(C2)N3Cc2ccccc2)cc1OC (stereo unspecified)	0	52*	-2	-20
O=C(CSc1nc2cc(Cl)ccc2c(=O)n1Cc1ccco1)Nc1ccc(S(=O)(=O)N2CCOCC2)cc1	nt	5	41	79*
CC(=O)N(C)c1ccc(NC(=S)Nc2cccc3ccccc23)cc1	nt	-3	9	-10
CCCCCc1ccc(-c2nnc(N)s2)cc1	?	-23	32	?
Cc1ccccc1CN1C(=O)[C@@H]2Cc3c([nH]c4ccccc34)C(C)(C)N2C1=O	17	105*	11	10
CCCNC(=O)c1cc2ccccc2c(=O)o1	nt	1	-1	10
SMILES	esBAF inh	Vif imaging	HSF1 inh	HSF-1 act
CS(=O)(=O)N1CCCCC1c1cc(C(=O)Nc2cccc(C#N)c2)no1 (stereo unspecified)	11	7	nt	nt
C[C@H](CO)N1C[C@H](C)[C@@H](CN(C)Cc2ccc(Cl)c(Cl)c2)OCc2cn(nn2)CCCC1=O	-8	nt	nt	nt
CCOC(=O)/C(C#N)=C(C)/C=C1\Sc2ccccc2N1CC	67*	i	9	30
O=C(Nc1ccc(Cl)cn1)c1cc2c(s1)-c1ccccc1OC2	?	-9	29	19
CCOC(=O)c1nn(-c2ccc(Cl)cc2)cc1O	65*	-1	23	17
C[C@H]1CN([C@@H](C)CO)C(=O)c2cccc(NC(=O)NC3CCCCC3)c2O[C@H]1CN(C)C(=O)Nc1ccc(F)cc1	5	nt	nt	nt
COc1cccc(Oc2nnnn2-c2ccccc2)c1	58*	-8	7	-3
O=C(Nc1nccs1)c1ccc(CSc2ccccc2)o1	39	nt	50	63*
O=C(OCn1ncc(Br)c(Br)c1=O)c1ccc(F)cc1	-77	nt	-94*	-95
O=C(Nc1ccccc1)[C@H]1[C@H](CO)[C@H]2Cn3c(cccc3=O)[C@H]2N1C(=O)C1CCCC1	0	nt	nt	nt
CO[C@H]1CN(C)C(=O)c2ccc(NC(=O)c3ccc(F)cc3)cc2OC[C@H](C)N(C(=O)CN(C)C)C[C@@H]1C	-2	nt	nt	nt
Cc1nn(CC(=O)Nc2ccccc2)c(=O)c2ccccc12	0	13	3	-11
COc1ccc(-c2cc(C(=O)Nc3cc(OC)cc(C(=O)Nc4cccc(C(F)(F)F)c4)c3)[nH]n2)cc1	48*!	-13	26	39
CCc1ccc(-c2csc(NC(=O)C3=COCCO3)n2)cc1	75*	-3	nt	nt
O=C(C[C@@H]1C[C@H]2c3cc(NC(=O)CC4CC4)ccc3O[C@H]2[C@@H](CO)O1)NCCc1ccccc1	-1	nt	nt	nt
COc1cc(/C=N/NC(=S)NC2CC3CCC2C3)ccc1O (stereo unspecified)	27	-1	36	57*
CC1(C)CC(=O)C(C=Nc2ccc3cn[nH]c3c2)=C(O)C1	2	13	32	54*
CCOc1ccc(C(=O)CCC(=O)N2CCN(c3ccc(O)cc3)CC2)cc1	-1	11	nt	nt
CC(=O)N(C)C[C@H]1Oc2ncc(-c3ccc(C(=O)N(C)C)cc3)cc2C(=O)N([C@H](C)CO)C[C@@H]1C	0	nt	nt	nt
O=C(NNC(=S)Nc1ccccc1Cl)c1ccccc1	71*	-3	22	49
O=C1CC(c2ccccc2)CC(O)=C1C=Nc1ccccc1O (stereo unspecified)	nt	2	-3	36
COC(=O)c1cc(OC)c(OC)cc1NC(=O)c1cccc(OC)c1OC	3	-14	1	-4
CC(N1CCOC1=O)S(=O)(=O)c1ccccc1 (stereo unspecified)	-3	-3	-76*	-81
COc1ccc(-c2nnn(CC(=O)N(Cc3ccco3)C(C(=O)NCC3CCCO3)c3ccco3)n2)cc1 (stereo unspecified)	nt	4	-4	-7
O=C(Nc1ccc(Cl)cc1)c1csc([C@@H]2O[C@H](CO)[C@@H](O)[C@H]2O)n1	45*	18	nt	nt
SMILES	esBAF inh	Vif imaging	HSF1 inh	HSF-1 act
COC(=O)C[C@@H]1CC[C@H](NC(=O)c2ccccc2)[C@H](CO)O1	2	nt	nt	nt
C[C@@H]1CN([C@H](C)CO)C(=O)c2cccc(NC(=O)C3CC3)c2O[C@H]1CN(C)S(=O)(=O)c1ccc(F)cc1	3	nt	nt	nt
CN(C)c1ccc(/C=C/C(=O)c2ccccc2)cc1[N+](=O)[O-]	62*	15	29	45
COc1ccccc1CNC(=O)C1CCCN(c2cnccn2)C1 (stereo unspecified)	-10	21	3	-21
CCCCCCc1cc2cc(-c3nnc(-c4ccccc4O)o3)c(=O)oc2cc1O	-38	1	-6	-14
COc1cccc(C2CC(c3ccc(C)cc3)n3ncnc3N2)c1 (stereo unspecified)	0	0	-4	9
O=C(C[C@H]1C=C[C@H](NC(=O)CCN2CCCCC2)[C@@H](CO)O1)Nc1nccs1	2	nt	nt	nt
COc1ccc(OCc2nnnn2-c2ccccc2)cc1	nt	-9	14	55*

Compound activity (PubChem BioAssay)
